Data: ChEMBL document CHEMBL4513216, “Probing the Open Global Health Chemical Diversity Library for Multistage-Active Starting Points for Next-Generation Antimalarials” (ACS Infect Dis, 2020)
Among all 69,000 compounds or so, about 8,600 (12%) showed an effect of 50% or more. This is one part of a sample in which strong results are shown more often than they occur.

System: Plasmodium berghei
Test: Screen against P. berghei liver stage (PbLuc), transformed with Luciferase, at 10uM
Format: functional, HepG2
Conditions: tested at 10 uM

Compared with `CCCc1n[nH]c(C2CN(C(=O)c3cccc4cn[nH]c34)CCO2)n1` (configuration not stated), `CCN(CC)Cc1nc2c(o1)CN(C(=O)c1ccncc1F)C2` is higher in INHIBITION: -11.9% for the first, 3.17% for the second.

Compared with `O=C(NCC1CC2(CO1)CN(c1nncs1)C2)C1CCC1` (configuration not stated), `O=C(CN(Cc1ccco1)C1CC1)N1CCCCCC1` is lower in INHIBITION: 1.36% for the first, -8.11% for the second.

Going from `COC[C@H]1CNC(=O)[C@@H]2CCN(Cc3ccc(F)cc3)CC[C@H]12` to `CN(C)C(=O)C1CCN(Cn2nc(-c3ccc(F)cc3)oc2=O)CC1`, the INHIBITION rises from 34.4% to 34.7%.

Compared with `COc1ccc2nnc(CCC(=O)Nc3nc(C)c(C)s3)n2n1`, `Cc1nnc2ccc(OCCNS(C)(=O)=O)nn12` is lower in INHIBITION: 24.2% for the first, 5.91% for the second.

Compared with `O=C(NC1CC1)N1CC[C@@H](O)[C@@H]1Cc1ccccc1`, `O=C(C1CCOC1)N1CC[C@@H](O)[C@@H]1Cc1ccccc1` (some centres not stated) is higher in INHIBITION: -23.3% for the first, 10.7% for the second.

First: CN(C)c1cc(C(=O)N2CCCN(c3cccnn3)CC2)ccn1
Second: CC(C)(C)Cc1noc2ncc(C(=O)N3CCC3)cc12
The INHIBITION of the first is higher: 38.7% for the first, 29% for the second.

Compared with `Cc1nonc1OCCNC(=O)COc1ccc(F)cc1F`, `Cc1nonc1OCCNC(=O)COc1ccc(Cl)cc1Cl` is lower in INHIBITION: 7.92% for the first, 7.38% for the second.

Going from `Cc1nonc1OCCNC(=O)CCCc1ccc(Cl)cc1` to `OC(COCc1ccc(Cl)cc1)CN1CC(n2cccn2)C1` (configuration not stated), the INHIBITION falls from 57.8% to -3.6%.

First: N#Cc1c(F)cccc1Nc1cnn(CC(O)CN2CCOCC2)c1 (configuration not stated)
Second: O=C(NCC(c1ccc(F)cc1)N1CCOCC1)Nc1cn[nH]c1 (configuration not stated)
The INHIBITION of the first is higher: 44.9% for the first, -57.4% for the second.

First: O[C@@H]1CN(CC2=Cc3cc(Cl)ccc3OC2)CC[C@H]1N1CCCCCC1
Second: CN1CCN([C@@H]2CCN(CC3=Cc4cc(Cl)ccc4OC3)C[C@H]2O)CC1
The INHIBITION of the first is lower: 31.9% for the first, 62.4% for the second.

Compared with `CN1CCN([C@@H]2CCN(Cc3cccc(-n4cccn4)c3)C[C@H]2O)CC1`, `CN1CCN(Cc2cn3c(n2)CNCC3)CC1` is higher in INHIBITION: 22.9% for the first, 36.4% for the second.

Compared with `O=C(C1CCOC1)N1CCC2(CC1)COC2` (configuration not stated), `Cn1ccc(C(=O)NC2CCC23CCN(C(=O)N2CCCC2)CC3)c1` (configuration not stated) is higher in INHIBITION: 19.8% for the first, 20.5% for the second.

Compared with `COCC(=O)N1CCN(C)C(=O)C(Cc2ccc(-c3cccs3)cc2)C1` (configuration not stated), `CNC(=O)[C@@H]1C[C@H](n2cc(-c3ccc(CN4CC=CC4)cc3)nn2)CN1` is higher in INHIBITION: 6.26% for the first, 41.2% for the second.

First: CC(C)(C)Cc1noc2ncc(C(=O)N3CCSCC3)cc12
Second: CC1CN(C)CCN1C(=O)c1cnc2onc(CC(C)(C)C)c2c1 (configuration not stated)
The INHIBITION of the first is lower: 37.7% for the first, 53.9% for the second.

First: OCc1cc(C2CCCN2c2ncccn2)n[nH]1 (configuration not stated)
Second: c1cnc(N2CCCC3(CCN(Cc4ccsc4)C3)C2)nc1 (configuration not stated)
The INHIBITION of the first is lower: 12.27% for the first, 53.2% for the second.

First: COc1cccc(COCC(O)CN2CC(n3cccn3)C2)c1 (configuration not stated)
Second: OC(COCc1ccccc1)CN1CC(n2cccn2)C1 (configuration not stated)
The INHIBITION of the first is higher: 52% for the first, 39.6% for the second.

First: CCc1cnc(N2CC3(CCN(Cc4ccsc4)C3)C2)nc1
Second: Fc1cnc(N2CC3(CCN(Cc4ccsc4)C3)C2)nc1
The INHIBITION of the first is lower: 7.39% for the first, 52% for the second.

Compared with `c1ccc(N2CCCC3(CCN(Cc4ccsc4)C3)C2)nc1` (configuration not stated), `Fc1cnc(N2CCCC3(CCN(Cc4ccsc4)C3)C2)nc1` (configuration not stated) is higher in INHIBITION: 37.1% for the first, 43.8% for the second.

Compared with `c1cnc(N2CCOCC3(CN(Cc4ccsc4)CCO3)C2)nc1` (configuration not stated), `Fc1cnc(N2CCOC3(CCN(Cc4ccsc4)CC3)C2)nc1` is higher in INHIBITION: -47.5% for the first, 71.6% for the second.

First: Fc1cnc(N2CCCC3(CN(Cc4ccccc4)CCO3)C2)nc1 (configuration not stated)
Second: O=C(CCc1ccccc1)C1CCCN(C(=O)c2cncc(Cl)c2)C1 (configuration not stated)
The INHIBITION of the first is lower: -15.3% for the first, 42.5% for the second.

Compared with `c1csc(CN2CC3(CCN(Cc4ccsc4)C3)C2)n1`, `CO[C@@H]1CCN(Cc2cnn(C)c2)[C@@H]2CN(Cc3cccnc3)C[C@@H]21` is higher in INHIBITION: 0.542% for the first, 5.96% for the second.

Compared with `O=C(Nc1cnc2n1CCCC2)C1CCCN1C1CCNCC1` (configuration not stated), `CCN(CC)S(=O)(=O)N1CCCC1c1nnc2n1CCCCC2` (configuration not stated) is higher in INHIBITION: 15.7% for the first, 20.9% for the second.

First: N#Cc1cn(C2CC2)c(=O)n(CC(O)c2ccccc2C(F)(F)F)c1=O (configuration not stated)
Second: CC(C(=O)Nc1ccc(C#N)cc1)N1CCc2ccccc21 (configuration not stated)
The INHIBITION of the first is higher: 29.4% for the first, -45.2% for the second.

Going from `CCS(=O)(=O)NC(CCSC)C(=O)Nc1ccc(C)cc1C` (configuration not stated) to `CNC(=O)CCNC(=O)c1cc(C)n(-c2cccc(OC)c2)c1C`, the INHIBITION falls from 31.2% to 11.2%.

First: CC[C@H](Cn1ncc2ccccc2c1=O)NC(=O)c1cnc(C)cn1
Second: CNC(=O)c1cc(-c2ccccc2)nc2ncnn12
The INHIBITION of the first is lower: 1.62% for the first, 49% for the second.

First: CCOC(=O)NCc1nn(CCN2CCCC2)c(=O)c2ccccc12
Second: CCc1oc(C(=O)NCCSc2ncn[nH]2)cc1CN1CCCC1
The INHIBITION of the first is higher: 48.8% for the first, 37.9% for the second.

First: CC(C)NC(=O)N1CCC2(COCc3cnc(-c4cccnc4)nc32)C1 (configuration not stated)
Second: O=C(NCC(F)F)c1cc(-c2ccccc2)nc2ncnn12
The INHIBITION of the first is lower: 38.1% for the first, 60.2% for the second.

Compared with `CCOc1ncccc1NC(=O)N1CCN(CC(=O)NC)CC1`, `Cc1ccnc(NC(=O)C2CCN(CCCn3ccnc3C)CC2)c1` is higher in INHIBITION: -22.91% for the first, 44.3% for the second.

Compared with `Cc1nccn1CCCN1CCC2(CCC(=O)N(CC3CC3)C2)CC1`, `Cc1ccnc(NC(=O)C2CCN(CCCn3ccnc3)CC2)c1` is higher in INHIBITION: 34.5% for the first, 61.9% for the second.

Going from `CN(C)[C@H]1CCN(c2nc(C(C)(C)C)nc3c2cnn3C)C1` to `COCC1CCN(c2nc(C(C)(C)C)nc3c2cnn3C)C1` (configuration not stated), the INHIBITION rises from 9.35% to 50.1%.

First: CCCc1nc(N2CCCC3(CCNC3)C2)c2cnn(C)c2n1 (configuration not stated)
Second: Cn1ncc2c(N3CCCC4(CCNC4)C3)nc(C(C)(C)C)nc21 (configuration not stated)
The INHIBITION of the first is lower: 47.1% for the first, 63.8% for the second.

Compared with `CC(=O)NCCC1CCN(c2nc(C(C)(C)C)nc3c2cnn3C)CC1`, `Cn1ncc2c(N3CCC(CCO)CC3)nc(C(C)(C)C)nc21` is lower in INHIBITION: 64.9% for the first, 22.9% for the second.

Compared with `CCC1(O)CCCN(c2nc(C(C)(C)C)nc3c2cnn3C)C1` (configuration not stated), `Cn1ncc2c(N3CCCC(C)(O)C3)nc(C(C)(C)C)nc21` (configuration not stated) is lower in INHIBITION: 48% for the first, 19.2% for the second.

First: COCc1nc(N2CC[C@H](N(C)C)C2)c2cnn(C)c2n1
Second: COCCc1noc(CN2CCCC2c2c(C)nn(C)c2Cl)n1 (configuration not stated)
The INHIBITION of the first is lower: -15.8% for the first, 5.9% for the second.

First: CNC(=O)[C@@H]1[C@@H](c2ccccc2)CN2CCN(Cc3cc(C)no3)C[C@H]12
Second: O=C(CSC1CCCC1)N1CCN(C(=O)C2CC2c2ccccc2)CC1 (configuration not stated)
The INHIBITION of the first is lower: 31.3% for the first, 46.4% for the second.

First: Cc1cc(C(=O)Nc2ccc(-c3nnc(N(C)C)o3)cc2)oc1C
Second: Cc1cnc(-c2cccc(-c3ccn(CCCO)n3)c2)nc1N(C)C
The INHIBITION of the first is lower: 22.1% for the first, 26.8% for the second.

Compared with `COCCNCc1cc2cc(C)cc(C)c2[nH]c1=O`, `COCCN(Cc1ccccc1C)c1nc(C)nc2oc(C)nc12` is higher in INHIBITION: 14.6% for the first, 74% for the second.

First: COc1ccc(CNCC2CN(C3CC3)CCO2)cc1OC (configuration not stated)
Second: CCCN1CCC(Cc2noc(-c3ncccc3C)n2)CC1
The INHIBITION of the first is lower: -13.6% for the first, 12.9% for the second.

First: COc1ccccc1-c1nnc2n1N=C(N)C(C#N)S2 (configuration not stated)
Second: Cc1nc(N(CCC(N)=O)Cc2ccccc2)c2nc(C)oc2n1
The INHIBITION of the first is lower: 34.3% for the first, 48.8% for the second.

First: COCC1CCN(CCCc2cn[nH]c2)CC1
Second: c1n[nH]cc1CCCN1CCC(OC2CCCCC2)CC1
The INHIBITION of the first is higher: 30.8% for the first, 11.8% for the second.

First: Cc1ccnc(NC(=O)C2CCN(CCCc3cn[nH]c3)CC2)c1
Second: O=C(NCc1ccccc1)N1Cc2nc(COCC3CC3)oc2C1
The INHIBITION of the first is higher: 54.5% for the first, 44.2% for the second.

First: CC(C)(C)CC(=O)NCC(=O)Nc1ccn(CCCn2ccnc2)n1
Second: COC(=O)CNC(=O)c1cc(-c2ccccc2)nc2ncnn12
The INHIBITION of the first is lower: 23.1% for the first, 28.2% for the second.

Going from `O=C(c1ccc(-c2ccc(O)nc2)s1)N1CCCCCC1` to `O=C(c1ccc2[nH]ccc2c1)N1Cc2nc(CN3CCCCC3)oc2C1`, the INHIBITION rises from -13.87% to 50.7%.

First: COCCN(Cc1cccnc1)c1nc(C)nc2oc(C)nc12
Second: CCOc1ccc(CN(CCOC)c2nc(C)nc3oc(C)nc23)cc1
The INHIBITION of the first is lower: 44.3% for the first, 83.2% for the second.

Compared with `CCN(Cc1ccncc1)c1nc(C)nc2oc(C)nc12`, `Cc1nc(N(C)CCCc2nccn2C)c2nc(C)oc2n1` is lower in INHIBITION: 40.6% for the first, -26.7% for the second.

Going from `CCS(=O)(=O)N1CC[C@H]2[C@H]1CC(=O)N2Cc1csc(C)n1` to `Cc1nc(S(=O)(=O)N2CCC3(CCCCC3)C2)cn1C`, the INHIBITION rises from -10.3% to -9.2%.

Going from `CCS(=O)(=O)CC(=O)NC(c1ccccc1)C1CCCCC1` (configuration not stated) to `N#Cc1ccc(NCCS(=O)(=O)N2CCc3ccccc32)nc1`, the INHIBITION rises from -5.53% to 14%.

Going from `N#Cc1ccc(CNCCS(=O)(=O)N2CCc3ccccc32)cc1` to `NC(=O)COc1cccc(C(=O)NCc2ccc(Cl)s2)c1`, the INHIBITION falls from 60.3% to 3.03%.

Compared with `O=C(c1ccc2[nH]ccc2c1)N1Cc2nc(CN3CCCC3)oc2C1`, `CCN(CC)Cc1nc2c(o1)CN(C(=O)c1ccc3[nH]ccc3c1)C2` is lower in INHIBITION: 31.4% for the first, 0.804% for the second.

Going from `O=C(c1ccncc1F)N1Cc2nc(COCC3CC3)oc2C1` to `CN(C)Cc1nc2c(o1)CN(C(=O)c1ccncc1F)C2`, the INHIBITION falls from 55.7% to 24.9%.

First: O=C(c1ccc(F)c(F)c1)N1CCCSCC1CN1CCCC1 (configuration not stated)
Second: O=C(c1ccc2[nH]ccc2c1)N1CCCSCC1CN1CCCC1 (configuration not stated)
The INHIBITION of the first is lower: 25.3% for the first, 59.8% for the second.

Compared with `O=C(Cc1cccs1)N1Cc2nc(COCC3CC3)oc2C1`, `O=C(c1ccncc1F)N1Cc2nc(CN3CCCCC3)oc2C1` is higher in INHIBITION: 18.6% for the first, 51.2% for the second.

First: O=C(c1ccc2c(c1)OCO2)N1CCCSCC1CN1CCCC1 (configuration not stated)
Second: CNc1nc2c(c(C(=O)N3CCCC3)n1)CN(C(=O)C1CCCC1)CC2
The INHIBITION of the first is lower: 3.16% for the first, 43.4% for the second.

Compound `CCC(=O)N1CCCc2c(cnn2C)C1` has an INHIBITION of -5.452%.
